{
  "source": "PubChem BioAssay (NCATS)",
  "note": "Values without a mark were called inactive. No rule for the calls is given here. Potency is read from the fitted curve at half-maximal effect.",
  "data": [
    {"tested_on": "HIV-1 nucleocapsid protein NCp7 (binding to TG oligonucleotide)", "experiment": "HIV Nucleocapsid (AID 346);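 also: potency is for inhibitors that block NC binding and lower polarization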", "conditions": "HIV-1 NC / fluorescein-TGTGTGTG probe, fluorescence polarization", "procedure,_shortened": "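10 nM TG4xF probe with 100 nM nucleocapsid protein in high-salt Hepes pH 7.5 (250mM NaCl) containing 1uM ZnCl2 and reducing agents. Compound inhibition of binding was read as fluorescein polarization after 1 hr at room temperature.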", "units": {"Potency": "µM"}, "values": [
      {"smiles": "COc1ccc(-c2nc3cnc(Nc4cccc(OC)c4)nc3n(C3CC3)c2=O)cc1", "Potency": 15.7},
      {"smiles": "O=c1c(-c2ccccc2)nc2cnc(Oc3ccccc3)nc2n1C1CC1", "Potency": "> 20"},
      {"smiles": "CS(=O)(=O)N1CCC2(CC1)CN(c1ccccn1)C2", "Potency": "> 20"},
      {"smiles": "COc1cccc(Cn2c(=O)cnc3cncnc32)c1", "Potency": "> 20"},
      {"smiles": "COc1ccccc1CNc1nc(-c2c(C)noc2C)nc2ccccc12", "Potency": "> 20"},
      {"smiles": "FC(F)(F)c1ccccc1-c1nccc(NCCN2CCOCC2)n1", "Potency": "> 20"},
      {"smiles": "CN(C)c1ccc(-c2nc(-n3ccnc3)c3ccccc3n2)cc1", "Potency": "> 20"},
      {"smiles": "COc1cccc(Nc2ncc3nc(CCc4ccccc4)c(=O)n(C)c3n2)c1", "Potency": "> 4"},
      {"smiles": "FC(F)(F)c1ccccc1-c1nccc(N2CCNCC2)n1", "Potency": "> 20"},
      {"smiles": "COCCn1c(=O)c(-c2ccccc2)nc2cncnc21", "Potency": "> 20"},
      {"smiles": "COc1ncc2nc(-c3ccc(F)cc3)c(=O)n(C)c2n1", "Potency": "> 20"},
      {"smiles": "COc1cccc(Cn2c(=O)cnc3cnc(Oc4ccccc4)nc32)c1", "Potency": "> 4"},
      {"smiles": "Cc1nc2cnc(Oc3ccccc3)nc2n(CCC#N)c1=O", "Potency": "> 20"},
      {"smiles": "N#Cc1cccc(-c2nc(N3CCNCC3)c3ccccc3n2)c1", "Potency": "> 20"},
      {"smiles": "COc1ccc2[nH]cc(CCNc3ccnc(-c4ccc(C(=O)N(C)C)cc4)n3)c2c1", "Potency": "> 20"},
      {"smiles": "Cc1noc(C)c1-c1nccc(N(C)Cc2ccco2)n1", "Potency": "> 20"}
    ]}
  ]
}
